Results filed as inconclusive are left out. Unmarked numbers belong to inactive results. Calls of active or inactive are those of the source. Calls come from the whole dose curve.
Assay: qHTS assay to identify small molecule antagonists of the sonic hedgehog signaling (Shh) pathway (AID 1259369); note: nearly all actives have a fitted effect of over 45% in size
Settings: NIH/3T3 Gli1-Luc reporter, Shh antagonist, luminescence 24 h; series mostly up to 92.4 µM; activity change, negative = inhibition: at the top concentration
Method in brief: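 Luminescence readout: firefly Luc under Gli1 response element in 3T3Gli1-Luc cells (NIH/3T3 clone). Antagonist mode, stimulation by conditioned medium; compound exposure 24hr at 37 C, 5% CO2.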
% is set by controls: 0 for no effect and ±100 for the full control effect; potency is the fitted concentration of half-maximal effect.

Compared with `CCCCC(CC)CN1CN(CC(CC)CCCC)CC(C)(N)C1` (configuration not stated), `CCCCCCCC/C=C\CCCCCCCCN` is higher in “activity change, negative = inhibition” value: -14% [at 42.5 µM] for the first, -0.191% [at 42.5 µM] for the second.

Going from `COC1=C(OC)C(=O)C(CCCCCCCCCCO)=C(C)C1=O` to `COc1c(C)c2c(c(O)c1C/C=C(\C)CCC(=O)OCCN1CCOCC1)C(=O)OC2`, the “activity change, negative = inhibition” value rises from -17.3% [at 42.5 µM] to -1.33% [at 42.5 µM].

First: CN(C)CCN1CCN(c2cccc(Cl)c2)C1=O
Second: CCc1cccc(CC)c1NC(=O)CN(CC(=O)O)CC(=O)O
The “activity change, negative = inhibition” value of the first is higher: 14.9% [at 42.5 µM] for the first, 14.7% [at 42.5 µM] for the second.

Compared with `Cc1cccc(C)c1NC(=O)c1ccc(N)cc1`, `CCOC(=O)NNc1ccc(N(CC)CC(C)O)nn1` (configuration not stated) is lower in “activity change, negative = inhibition” value: 1.96% [at 42.5 µM] for the first, -4% [at 42.5 µM] for the second.

For `Cc1cc(=O)oc2cc(O)cc(O)c12`, the Potency was 21.8 µM (active).
In the case of `CC(C)=CCNc1ncnc2c1ncn2[C@@H]1O[C@H](CO)[C@@H](O)[C@H]1O`, the Potency is reported as 2.98 µM (active).
With `O=C(O)Cc1ccccc1Nc1c(Cl)cccc1Cl` the Potency was “inactive”.

Compared with `NC(=S)NC(N)=S`, `NC(=O)c1cccc([N+](=O)[O-])c1` is higher in “activity change, negative = inhibition” value: 2.73% for the first, 17.6% for the second.

First: O=C(/C=C/c1ccccc1)OC/C=C/c1ccccc1
Second: CC(CO)Oc1ccccc1 (configuration not stated)
The “activity change, negative = inhibition” value of the first is lower: 6.54% for the first, 25.8% for the second.

First: CC(C)OC(=O)C(O)(CC(=O)O)CC(=O)O
Second: CCCCCCOC(=O)C(C)CC (configuration not stated)
The “activity change, negative = inhibition” value of the first is lower: 0.819% for the first, 5.58% for the second.

Going from `c1ccsc1` to `CCN(CC)c1ccc2c(-c3ccc(S(=O)(=O)O)cc3S(=O)(=O)[O-])c3ccc(=[N+](CC)CC)cc-3oc2c1`, the “activity change, negative = inhibition” value falls from 14.3% to 7.31%.

Going from `Clc1sc(Cl)c(Cl)c1Cl` to `ClCCl`, the “activity change, negative = inhibition” value rises from 3.34% to 11.7%.

In the case of `OC[C@H]1O[C@H](O[C@H]2O[C@H](CO)[C@@H](O)[C@H](O)[C@H]2O)[C@H](O)[C@@H](O)[C@@H]1O`, the “activity change, negative = inhibition” value is reported as 1.01%.
